Bioassay records (PubChem)
An excerpt weighted towards active compounds, which were near 1.4% of everything screened.
NFkB transloc pot: enhances IL-1B driven NFkB nuclear translocation. HUVEC IL-1B NFkB p65 nuclear translocation imaging. activation, % at 2 µM. hit rate 0.3% among 94,000. AID 819;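 active = activation above 40%, about the mean plus 3 SD, also judged a hit on visual image review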;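 note: percent activation is computed from the nuclear over cytoplasmic p65 intensity ratio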
NFkB transloc inh: blocks IL-1B driven NFkB nuclear translocation in HUVEC cells | hit rate 0.43% among 94,000 | AID 796 | inhibition, % at 2 µM | HUVEC IL-1B NFkB p65 nuclear translocation imaging;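 active = inhibition above about 30% together with a positive call from visual inspection of the well image, limit read from the data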;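 note: nuclear over cytoplasmic p65 intensity ratio measured by imaging; 0% = IL-1B stimulated DMSO wells and 100% = unstimulated DMSO wells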
IL1B cytotox: toxic to HUVEC cells under IL-1B stimulation; HUVEC cell count loss, Hoechst imaging, IL-1B stimulated; cell count reduction, % at 2 µM; hit rate 0.41% among 94,000; AID 845;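 active = cell count reduction more than 3 SD above the screen-wide mean, cut at about 70% in these data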;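 note: normalized per plate to untreated control cells as the no-loss baseline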
MRP1 act: activators of MRP-1; H69AR cells + doxorubicin, viability rescue, CellTiter-Glo; viability increase, % at 10 µM; hit rate 0.61% among 140,000; AID 799;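 active = viability gain under doxorubicin at or above a set limit, the compound median plus 3 SD, cut at about 4.7% in these data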;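 note: MRP-1 overexpressing cells given doxorubicin 25 µM after compound pretreatment; 18-22 h compound pretreatment then 72 h with doxorubicin before readout; 0% = doxorubicin-only wells and 100% = vehicle-treated cells without doxorubicin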
MRP resist rev: reverses drug resistance mediated by MRP; hit rate 0.04% among 85,000; differential viability (reversal), % at 10 µM; H69AR cells + 2 uM doxorubicin, CellTiter-Glo, 72 h;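 active = viability drop by adding the cancer drug above about 55%, with treated viability meeting a 40% cutoff, limit read from the data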;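 note: viability without doxorubicin minus viability with 2 µM doxorubicin for each compound; larger differential means the compound sensitizes cells more to doxorubicin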
SDO1 yeast rescue: sdo1-depleted yeast growth rescue | S. cerevisiae sdo1-depleted JHY4D growth rescue, OD600 30 h; hits give high values; pdr5 snq2 efflux-pump mutant strain | AID 817 | z-score at 10 µM | hit rate 0.21% among 140,000;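 active = z-score above 3 at both the 24 hr and the 30 hr optical density reads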;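 note: z-score against mean and SD of all compound wells on the same plate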
* marks the source's active call; other numbers are inactive results; · = no result shown.

SMILES	NFkB transloc pot	NFkB transloc inh	IL1B cytotox	MRP1 act	MRP resist rev	SDO1 yeast rescue
COc1cccc(/C=N/NC(=O)C(=O)N2CCCC2)c1O	14.9	-14.9	-7.8	5.4*	·	0.14
COc1cc(OC)c(-c2cc(C(=O)O)ccc2OC)c(OC)c1	·	·	·	-1.4	·	-0.03
CC1CCC/C(=C(\C#N)c2nc(-c3cc4ccccc4oc3=O)cs2)C1 (stereo not given)	·	·	·	5.2*	·	-0.18
CC(C)CNc1nc(=S)nc(N(C)C)[nH]1	-37.2	37.2*	20.6	-0.5	·	1.65
O=C1CCCC(O)=C1N=Nc1ccc2c(c1)OCO2	·	·	·	7.7*	·	1.5
COC(=O)c1sccc1NC(=O)c1c(C)c(-c2cccc(Cl)c2)nc2ccccc12	·	·	·	0.1	·	-0.02
Cc1ccc(C)c2[nH]c(=O)c(CCNC(=O)c3ccc(Br)o3)cc12	-42.8	42.8*	-11.2	·	14.4	·
COc1ccc(C(=O)NC(=S)Nc2nc(C)c(C(=O)N(C)C)s2)cc1	2.7	-2.7	-9.7	0.3	·	1
CC(C)(C)NC(=O)C(=O)NNC(=O)COc1ccc(Br)cc1	·	·	·	-0.7	·	0.6
O=C(Nc1ccc2nc(-c3ccccc3)oc2c1)c1ccco1	40.3*	-40.3	-39.3	-0.8	-6.9	-0.42
Cc1nnc(NC(=O)CSc2ccccn2)s1	-12.0	12.0	-30.6	-0.2	4.5	-0.04
COc1cc(CNC2CCCC2)cc(OC)c1	0.9	-0.9	-12.6	-3.1	-13.0	0.54
O=C(c1cccs1)N1N=C(c2ccccc2)CC1c1ccccc1 (stereo not given)	5.0	-5.0	2.5	-0.6	·	-2.05
COc1ccc2sc3c(=O)[nH]c4ccccc4c3c2c1	43.4*	-43.4	-39.5	-4.6	·	-1.67
COC(=O)C1=C(C)N(CCc2ccccc2)C(=O)C1	-87.6	87.6*	92.6*	-0.5	18.0	-0.42
CCOC(=O)c1c(-c2ccccc2)csc1NC(=O)CSc1ccccc1	·	·	·	0.1	·	0.51
CC(N)(Cc1ccc(O)cc1)C(=O)O (stereo not given)	·	·	·	·	-6.8	·
COc1ccc(/C=C2/N=C(SC3CCOC3=O)N(c3cccc(OC)c3)C2=O)cc1 (stereo not given)	·	·	·	5.2*	·	-0.77
Cc1ccc(SCCCCN2CCNCC2)cc1	·	·	·	-3.4	·	-0.86
COc1ccccc1CNC(=O)C(NS(=O)(=O)c1ccc2c(c1)OCCO2)C(C)C (stereo not given)	·	·	·	-2.8	·	0.26
COC(=O)C(C)N(C(=O)c1ccc(C(=O)c2ccccc2)cc1)c1c(C)cccc1C (stereo not given)	12.3	-12.3	-112.1	0.4	-3.0	-0.38
Cc1cc(/C=C(\C#N)C(=O)OCC(=O)NC(=O)NC(C)(C)C)c(C)n1CCC(C)C	8.6	-8.6	15.4	-2.9	57.1*	0.88
CCOc1ccc(C(=O)N2CCCC2)cc1OC	21.8	-21.8	-2.8	0.3	-5.9	0.75
CCN(C(=O)c1cc2cc3ccc(C)cc3nc2o1)c1ccc(OC)cc1	-9.9	9.9	31.2	6.6*	-0.9	-1.72
CCCCCCCCNC(=O)c1cnsn1	·	·	·	-0.4	·	1.32
SMILES	NFkB transloc pot	NFkB transloc inh	IL1B cytotox	MRP1 act	MRP resist rev	SDO1 yeast rescue
CC(=O)Nc1ccccc1NS(=O)(=O)c1ccc(Cl)cc1	-30.2	30.2*	15.1	-1.2	-3.0	-0.93
[O-][n+]1c2c(c3c4non(O)c4ccc31)CCCC2	-23.3	23.3	87.6*	1.8	2.5	-2.89
COc1ccc(-c2nnc(SCc3ccccc3F)o2)cc1	-0.2	0.2	15.2	0.8	-4.0	-1.73
CCN(CC(=O)NC(C)C)C(=O)c1ccc(S(=O)(=O)N(C)c2ccccc2OC)cc1	-1.5	1.5	-2.6	-3.3	10.8	0.77
O=C(CCn1c(=O)c2ccccc2n(CC(=O)NC2CCCC2)c1=O)NCCc1ccc(Cl)cc1	-11.1	11.1	0.9	1.5	15.4	0.24
O=C(CCSCCc1ccccn1)Nc1c(F)c(F)c(F)c(F)c1F	·	·	·	-1.8	·	0.79
O=C1CSC(=S)N1N=C1CCCCCC1	·	·	·	5.9*	·	0.86
CCOC(=O)c1c(NC(=O)CSc2nnc(-c3ccncc3)n2Cc2ccco2)sc(C(C)=O)c1C	-38.2	38.2*	0.8	·	23.7	·
Cc1occc1C(=O)NNC(=O)Nc1ccc(Cl)c(Cl)c1	·	·	·	4.9*	·	0.07
CN(C)C(=O)NCc1ccc(S(N)(=O)=O)cc1	-7.2	7.2	86.7*	-1.0	6.0	1.35
N#Cc1nc(COc2ccc(Cl)cc2)oc1N1CCN(Cc2ccccc2)CC1	25.4	-25.4	-19.3	4.8*	·	-1.87
COC(=O)CC1SC(=O)NC1=O (stereo not given)	0.1	-0.1	-7.2	7.2*	14.2	0.39
Cc1nc(NC(=S)NC(=O)c2cccs2)sc1C(=O)N(C)C	-0.5	0.5	10.2	7.2*	·	-0.83
CCc1nnc(NC(=O)CSc2nnc(COc3ccccc3)n2-c2ccc(C)cc2)s1	-4.0	4.0	20.2	-2.6	9.0	-0.19
CCCN1C(=O)CC(C(=O)OC)=C1C	2.8	-2.8	-52.6	-1.3	3.4	1.21
Cc1ccc(-n2c(SCC3CNC(=O)O3)nnc2-c2ccccc2)cc1C (stereo not given)	·	·	·	-3.9	·	0.14
O=C(NCc1cn2ccccc2n1)c1ccccc1	·	·	·	-1.0	-7.8	1.36
Cc1onc(-c2c(F)cccc2Cl)c1C(=O)Nc1sc2c(c1C#N)CCC(C(C)(C)C)C2 (stereo not given)	-0.2	0.2	23.0	11.4*	-0.3	-0.79
COc1cccc(/C=N/NC(=O)Cn2nc(C)c([N+](=O)[O-])c2C)c1O	·	·	·	6.6*	·	1.75
COc1cc(/C=N/NC(=S)Nc2cccc(C(=O)O)c2)cc(OC)c1OC	·	·	·	4.8*	·	0.65
Cc1cc(C)nc(SCNC(=O)c2ccccc2)n1	21.0	-21.0	81.4*	1.2	·	-0.05
O=C(CN(c1ccccn1)S(=O)(=O)c1ccccc1)N/N=C/c1cccc([N+](=O)[O-])c1	·	·	·	-1.2	·	0.87
CCN(CC)S(=O)(=O)c1cccc(C(=O)c2c(C)cc3ccccn23)c1	·	·	·	4.8*	·	-0.67
CC(NC(=O)COC(=O)CCNC(=O)c1ccco1)C12CC3CC(CC(C3)C1)C2 (stereo not given)	63.4*	-63.4	-43.8	0.0	-5.2	-1.28
Cc1ccc(NC(=O)CCNC(=O)c2ccc(Cl)cc2)cc1F	·	·	·	5.4*	·	0.9
Cc1cc(C(=O)COC(=O)c2ccc3c(c2)OCO3)c(C)n1Cc1cccs1	6.1	-6.1	-11.8	5.6*	4.2	-1.3
Cc1cccc(NC(=O)c2cccc(NS(=O)(=O)c3ccc(Cl)cc3)c2)c1	-6.0	6.0	-13.7	-0.2	·	-0.53
Cc1ccc(C(=O)CSc2nnc(COc3cccc(C)c3)o2)cc1	13.6	-13.6	-7.7	-1.7	92.3*	-1.51
N=c1oc2c3c4c(cc2cc1C(=O)Nc1ccccc1)CCCN4CCC3	8.3	-8.3	15.3	6.4*	·	-0.59
O=c1c2c([nH]c3ccc(Br)cc13)CCCC2	·	·	·	·	-30.8	·
